PriA SSB inh – K. pneumoniae PriA-SSBct interaction inhibition; AlphaScreen SSBct-PriA binding, biotinylated peptide; inhibition, % at 33 µM; hit rate 0.6% among 430,000; AID 1272365; in the data active = inhibition mostly above about 37%, no sharp cut-off; inactive = mostly below about 20%;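 note: plate controls were negative control peptide for no effect and reference peptide for full effect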
PrPC surface inh – cell surface PrPC inhibition, primary TR-FRET screen; AID 720596; inhibition, % at 13.8 µM; hit rate 0.43% among 370,000; TR-FRET read-out; P04156; in the data active = inhibition above about 24%; note: 0% = median of the test wells and 100% = reference compound wells
PrP 5UTR inh – inhibition of PrP 5' UTR reporter expression; inhibition, % (concentration not given with the values); cell-based PrP 5' UTR mRNA reporter, plate reader; AID 488862; hit rate 0.35% among 340,000; in the data active = inhibition above about 52%; note: 0 = median of the neutral control wells
PfHsp40 rescue – restores yeast growth despite PfHsp40 toxicity; growth rescue, % at 12.5 µM; hit rate 0.68% among 340,000; S. cerevisiae expressing PfHsp40, growth rescue, ATP luminescence; in the data active = growth rescue above about 28%, passing the limit was not always enough;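 note: yeast W303a lacking pdr1 and pdr3 grown in galactose medium; growth measured after three days at 30 °C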
MazF activator – MazEF (E. coli) toxin RNase activation; FAM/BHQ RNA-DNA oligo cleavage fluorescence, 5 h; activation, % at 20 µM; hit rate 0.32% among 350,000; AID 504720; in the data active = activation above about 50%
Target sequence (P0AE70 whole entry, looked up): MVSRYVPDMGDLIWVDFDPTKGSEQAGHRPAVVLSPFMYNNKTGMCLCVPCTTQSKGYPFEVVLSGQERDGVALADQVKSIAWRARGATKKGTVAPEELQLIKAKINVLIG
Active calls of the source: *; . = not tested or not shown. The list is not random: actives were taken first. Their share in the collection is about 1.8%.

SMILES | PriA SSB inh | PrPC surface inh | PrP 5UTR inh | PfHsp40 rescue | MazF activator
CC(=O)Nc1ccc(S(=O)(=O)N2CCC(N3CCCCCC3)CC2)cc1 | 0.9 | -9.4 | -18.1 | 0.6 | -1.1
Cc1cc(-n2ccnc2)n2c(nc3ccccc32)c1C#N | -0.2 | -0.1 | -20.2 | 37.6* | 1.2
Cn1c(=O)c2[nH]c(-c3ccccc3Cl)c(O)c2n(C)c1=O | -2.6 | -0.6 | -48.2 | -0.2 | 908.6*
CS(=O)(=O)N1CCCC(C(=O)Nc2ccc3sccc3c2)C1 (stereo not given) | -8.0 | . | . | . | .
O=c1c2ccccc2nc(-c2cccc(Cl)c2)n1O | -2.7 | -7.9 | 7.2 | 235.8* | 10.6
CCCN1CCCc2cc(CCNS(=O)(=O)Cc3cccc(Cl)c3)ccc21 | 55.0* | . | . | . | .
CCCCCn1c(NS(=O)(=O)c2ccc(C)cc2)c(S(=O)(=O)c2ccccc2)c2nc3ccccc3nc21 | 51.9 | . | . | . | .
CCOc1ccc(C(Nc2cccnc2)c2cc(Cl)c3cccnc3c2O)cc1 (stereo not given) | 34.2 | -5.4 | -4.9 | 91.5* | -24.8
CC(C)CCNC(=O)Cc1ccccc1[N+](=O)[O-] | 5.7 | -11.9 | -22.4 | -0.7 | 1.7
Cc1ccc2oc(-c3ccccc3)c(C(=O)O)c(=O)c2c1 | 3.0 | -7.7 | -106.3 | 443.7* | -16.5
C=CCn1c(-c2cccc3ccccc23)n[nH]c1=S | 4.2 | 4.4 | -23.0 | 1.3 | 9.9
CCOC(=O)c1c(/N=C/c2c(O)n(-c3ccc(F)cc3)c(=S)[nH]c2=O)sc2c1CCCC2 | . | 1.1 | -11.7 | 41.2* | -136.0
O=C(Nc1cc(Sc2ccccn2)cc([N+](=O)[O-])c1)c1cccc(Cl)c1 | 6.4 | -7.3 | -23.5 | 5.5 | 76.1*
C=CCN1C(=O)S/C(=C\c2ccc(N3CCOCC3)cc2C)C1=O | -14.6 | -8.2 | -46.8 | -0.6 | 103.4*
COC(=O)c1ccc(C2/C(=C(\O)c3ccc(OC)c(C)c3)C(=O)C(=O)N2c2cc(C)on2)cc1 (stereo not given) | . | 2.9 | -19.0 | 1.2 | -3.5
O=C(NN=C(c1ccccc1)c1ccccn1)c1ccccc1Cl | -7.5 | . | . | . | .
O=[N+]([O-])c1ccccc1C=NN1CCN(c2ccccn2)CC1 | 38.9* | . | . | . | .
O=C(C[n+]1cccc(Br)c1)c1ccccc1 | 1.2 | -10.0 | -5.1 | 0.8 | 2.9
COc1ccccc1-n1cc(-c2ccccc2)c2c(=S)nc[nH]c21 | 41.4* | -2.1 | -0.5 | 3.2 | 1.6
COc1ccc(C(=O)Nc2ccc3c(c2)CC(=O)N3)c(OC)c1 | -24.0 | . | . | . | .
CN(C)S(=O)(=O)c1cccc(NC(=S)NNC(=O)c2cc3ccccc3cc2O)c1 | 7.2 | -2.9 | -13.0 | 219.5* | -8.0
O=C(NNC(=O)c1cc2ccccc2cc1O)Nc1ccc(F)cc1F | -20.4 | 2.7 | -6.0 | 24.8 | 4.0
Cc1cc(Cl)ccc1OCc1n[nH]c(=S)n1C1CCCCC1 | 9.2 | 2.4 | -18.8 | 80.0* | 6.3
CC(C)(O)c1ccc2c(c1)CCC1C(C)(C(=O)O)CCCC21C (stereo not given) | -4.6 | -2.8 | -11.1 | -0.5 | -0.3
COC(=O)c1sccc1NC(=O)C1CCCCC1C(=O)O (stereo not given) | -10.9 | 37.1* | -43.1 | -1.0 | 5.3
SMILES | PriA SSB inh | PrPC surface inh | PrP 5UTR inh | PfHsp40 rescue | MazF activator
Cn1ccnc1SCC(=O)Nc1ccc(SC(F)F)cc1 | 11.5 | -1.7 | -35.7 | 0.4 | 2.8
COC(=O)c1cc(C(=O)NCC2CCCCC2)cc([N+](=O)[O-])c1 | 1.0 | -26.9 | -20.9 | 0.1 | 1.3
Oc1ccc(Cl)cc1/C=C/c1ccc2cccc(O)c2n1 | -3.2 | -23.2 | -19.0 | 160.0* | 60.2*
CCOC(=O)Cn1ncc(-c2ccccc2)c1N | -3.1 | 0.0 | -27.7 | -1.2 | -8.6
Cc1nn(C(C)(C)C)c(OC(=O)c2cccs2)c1S(=O)(=O)c1ccccc1 | -19.6 | -4.2 | -9.3 | 66.8* | 1.8
COc1ccc(OC)c2[nH]c(C(=O)NN=Cc3ccccc3O)cc12 | 4.2 | . | . | . | .
CCOc1cc(C2/C(=C(/O)c3ccc(OC)cc3)C(=O)C(=O)N2CC2CCCO2)ccc1O (stereo not given) | . | . | . | . | 0.8
N#Cc1nc(-c2ccco2)oc1N1CCCC1 | -0.1 | 2.2 | -13.7 | -0.7 | -0.3
O=C(COC(=O)Cc1ccccc1)Nc1ccc(SC(F)F)cc1 | -19.8 | -3.7 | -13.4 | -1.0 | 1.4
